50 molecules from PubChem BioAssay AID624296 (National Center for Advancing Translational Sciences (NCATS), 2012) can be followed below.

Structures are written as SMILES. The whole screen tested about 350,000 compounds, of which about 9,900 (2.8%) were called active. Not shown: some 15% with an inconclusive outcome. Calls come from the whole dose curve; as a rule, active = well fitted activation curve with a large enough effect; inconclusive = small, poorly fitted or top-dose-only effect; inactive = no such curve, though single readings can be large or run the other way. Many of the other results were omitted from the sample, so actives are more common in it than they were.
Potency is the fitted concentration of half-maximal effect.

The nature of this experiment: A quantitative high throughput screen for small molecules that induce DNA re-replication in MCF 10a normal breast cells. For activity, positive = re-replication: % of control where 0% means no effect. Note: nearly all actives have a fitted effect of over 50% in size. The following applies: MCF 10A DNA re-replication, Hoechst nuclear intensity, 48 h; series mostly up to 46.1 µM; activity, positive = re-replication: at the top concentration.
Turning to `COc1cccc2sc(N(CCCN(C)C)C(=O)CCS(=O)(=O)c3ccccc3)nc12`, the Potency was 6.51 µM (active).
Regarding `COC(=O)c1cnc(Nc2cc(C)ccc2OC)c2ccccc12`, the “activity, positive = re-replication” value is 14.9% (inactive).
Regarding `CCCCn1c(=O)c(C(C)=O)c(O)c2ccccc21`, the “activity, positive = re-replication” value is 5.82% (inactive).
As for `Cc1onc(-c2ccccc2Cl)c1C(=O)OCC(=O)c1ccccc1`, the Potency was 16.4 µM (active).
On to `O=C(NCc1ccccc1)C1=C[C@H](C2CC2)C[C@H](OCc2ccc(CO)cc2)O1`, for which the “activity, positive = re-replication” value was 2.7% (inactive).
Still for that read-out and setting: the figure for `COc1ccc(/C=N/S(=O)(=O)c2ccccc2)cc1OC` is 2.04% (inactive); for `Cc1ccc2nc(N3CCN(C(=O)c4ccco4)CC3)sc2c1` it is 17% (inactive).
Still for that read-out and setting: the same measure for `COc1cc(C2C(C(=O)c3ccc(C)o3)=C(O)C(=O)N2CCc2ccccc2)ccc1O` (stereo not given): 1.61% (inactive); for `O=C(CN1C(=O)NC2(CCCCCC2)C1=O)Nc1ccc([N+](=O)[O-])cc1`: 2.08% (inactive).
Turning to `Fc1ccccc1COc1ccccc1CNCc1ccncc1`, the Potency is 3.26 µM (active).
`S=c1[nH]nc(-c2cccnc2)n1/N=C/C(Cl)=C\c1ccccc1`: the Potency is 13 µM (active).
As for `O=C(Nc1cccc(Br)c1)C1CC(=O)N(C2CCCC2)C1` (stereo not given), the “activity, positive = re-replication” value is 0.188% (inactive).
For the molecule `CCS(=O)(=O)C1=NSC2=NC(=O)/C(=C\c3cc(C)n(-c4cccc(OC)c4)c3C)C(=N)N21`, the Potency is 5.8 µM (active).
On to `CC1(C(=O)OCC(=O)Nc2ncc(Cl)cc2Cl)CC1(Cl)Cl` (stereo not given), for which the “activity, positive = re-replication” value was 1.07% (inactive).
As to `O=C(N/N=C/c1ccc(O)c2ccccc12)c1cccnc1`, the “activity, positive = re-replication” value was 18.5% (inactive).
As for `Cc1ccc(-c2nn(-c3ccccc3)cc2C(=O)Nc2cccc(S(=O)(=O)N3CCOCC3)c2)cc1`, the “activity, positive = re-replication” value is 1.34% (inactive).
The same measure, in the same setting: the figure for `CC(=O)OC1CCC2(C)C(=CCC3C4CC(=O)N(O)C(=O)C4(C)CCC32)C1` (stereo not given) is -0.584% (inactive); for `OC(COc1ccc(Br)cc1)CN1CCCC1` (stereo not given) it is 12.5% (inactive); for `Cc1ccc(-n2c(SCC(=O)N3CCC(C(=O)O)CC3)nc3ccccc3c2=O)cc1C` it is -3.72% (inactive).
Regarding `CC(=O)Nc1ccc(C(=O)/C=C/c2ccc[nH]2)cc1`, the “activity, positive = re-replication” value is 14.4% (inactive).
Take `O=C(Nc1ccn(CCCNCc2ccc3[nH]ccc3c2)c(=O)n1)OCc1ccccc1`: the “activity, positive = re-replication” value is -1.3% (inactive).
Take `O=C(CN1C(=O)NC2(CCCCC2)C1=O)N1CCN(C(=O)c2cccs2)CC1`: the “activity, positive = re-replication” value is -2% (inactive).
Regarding `O=C(Nc1nc2c(F)cc(F)cc2s1)C1COc2ccccc2O1` (stereo not given), the “activity, positive = re-replication” value is 5% (inactive).
Turning to `O=C(CCN1CCc2ccccc2C(O)(c2ccccc2)C1)c1ccc2c(c1)OCCO2` (stereo not given), the Potency was 6.51 µM (active).
Consider `O=C(CS(=O)(=O)c1cn(Cc2cccc(F)c2)c2ccccc12)N1CCCCC1`, for which the “activity, positive = re-replication” value is -1.38% (inactive).
`O=C(COC(=O)c1ccc(O)cc1O)c1ccc2c(c1)OCCO2`: the “activity, positive = re-replication” value is -0.272% (inactive).
On the same count and under the same terms, the same measure for `COc1cc(C(=O)OCc2cc(=O)n3ccsc3n2)ccc1OC(C)C`: 1.85% (inactive); for `CC(OC(=O)c1c(F)cccc1F)C(=O)NCCC1=CCCCC1` (stereo not given): 8.71% (inactive).
Consider `COc1ccc(S(=O)(=O)N2CCC(C(=O)NCc3ccco3)CC2)cc1C`, for which the “activity, positive = re-replication” value is -0.313% (inactive).
Turning to `O=C(N/N=C/c1ccc([N+](=O)[O-])cc1)c1c[nH]c2ccccc12`, the “activity, positive = re-replication” value was 14.1% (inactive).
Take `Cc1nn(Cc2ccc(Cl)cc2)c(Cl)c1/C=N/NC(=O)CNc1ccccc1F`: the Potency was 16.4 µM (active).
`CC(=O)c1c(C)[nH]c(C(=O)OCC(=O)Nc2c(C)cccc2C)c1C`: the “activity, positive = re-replication” value was 7.67% (inactive).
Take `COc1ccc(/C=N/NC(=O)c2ccccc2)cc1OS(=O)(=O)c1ccccc1`: the Potency was 20.6 µM (active).
On to `CN(C)CCCNC(=O)/C=C/c1ccc(OCc2c(F)cccc2Cl)cc1`, for which the Potency is 23.1 µM (active).
Same read-out and setting: the same measure for `COc1ccccc1-c1sc2ccccc2c1C#CC1(O)CCCCC1`: 18.4 µM (active).
Regarding `O=C(CNC(=O)c1ccco1)NNC(=O)c1ccc(Br)cc1`, the “activity, positive = re-replication” value is -8.12% (inactive).
The same measure, in the same setting: the same measure for `CC[C@]12c3[nH]c4ccc(OC)cc4c3CCN1C(=O)C(CC(=O)NCc1ccco1)C[C@@H]2C(=O)N1CCN(C(=O)C2CC2)CC1` (stereo not given in full): 12.3% (inactive); for `C[C@]12CC[C@H](O)CC1=CCC1C2CC[C@@]2(C)C1CC[C@@H]2NC(=O)CCC(=O)O` (stereo not given in full): -1.85% (inactive); for `C[C@H](NS(=O)(=O)c1ccc(Cl)cc1)C(=O)OCC(=O)N1CCOCC1`: -7.44% (inactive).
Take `CCC1S/C(=N/N=C/c2ccco2)NC1=O` (stereo not given): the “activity, positive = re-replication” value is 4.53% (inactive).
On the same count and under the same terms, the same measure for `Cc1nc2ccc(NC(=O)C3CCCCC3)cc2s1`: -6.42% (inactive).
Take `CC(=O)Oc1ccc(C(C)=O)c2c1OCCO2`: the “activity, positive = re-replication” value is -1.95% (inactive).
Same read-out and setting: the same measure for `CCOC(=O)c1c(-c2ccccc2)csc1NC(=S)NC(=O)c1ccccc1`: 17.7% (inactive).
For `COC(=O)[C@]1(Cc2ccccc2)N[C@H](CN(C)S(=O)(=O)c2ccc(OC(F)(F)F)cc2)[C@@H]2C(=O)N(C)C(=O)[C@@H]21`, the “activity, positive = re-replication” value was -0.207% (inactive).
Still for that read-out and setting: the figure for `O=C(O)C1=C[C@H](c2cccs2)C[C@H](OCCCCO)O1` is -0.726% (inactive); for `CCCn1nc(NS(=O)(=O)c2ccccc2)c2cc3cc(C)ccc3nc21` it is 0.575% (inactive).
On to `O=C(NCCc1ccc(F)cc1)c1ccc(S(=O)(=O)N2CCCCC2)cc1`, for which the “activity, positive = re-replication” value was 11.5% (inactive).
Turning to `CCCc1cc(=O)[nH]c(SCC(=O)Nc2ccc(S(=O)(=O)N3CCCC3)cc2)n1`, the “activity, positive = re-replication” value is 6.91% (inactive).
For the molecule `O=C(OC12CC3CC(CC(C3)C1)C2)c1ccc(NCc2cc(O)ccc2O)cc1`, the “activity, positive = re-replication” value was 6.95% (inactive).
`CCOc1ccc(-n2c(SCC(=O)OC)nc3sc4c(c3c2=O)CCN(C)C4)cc1`: the “activity, positive = re-replication” value was -8.57% (inactive).
